# INS-1E GSIS act = GLuc luminescence reporter in INS-1E cells, primary screen for activators of glucose-dependent secretion of insulin | INS-1E GLuc reporter insulin secretion, 2-3 h | activation, % at 16.6 µM | actives 0.61% (n = 370,000) | AID 743287, 2014;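 active = lowest replicate activation of at least 40%, so every replicate reaches that level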;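 note: 0% = median of neutral control wells and 100% = median of IBMX positive control wells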
# Neddylation inh = inhibitors of cullin neddylation, primary screen, biochemical, TR-FRET, uHTS, NAE and Ubc12; inhibition, % at 25 µM; AID 651699, 2012; actives 0.58% (n = 360,000); in the data active = inhibition above about 36%
# Vif imaging = HIV Vif self-association inhibitors, primary screen, imaging, HEK293T, single point. HEK293T cells, Vif self-association by quenched fluorescence, 24 h. inhibition, % at 7.49 µM. actives 0.35% (n = 340,000). AID 602346, 2012; in the data active = inhibition above about 50%, passing the limit was not always enough
# Bfl-1 A1 inh = caspase 3/7 activation in MEF A1-2A-BIM cells, primary screen, A1 inhibitor project, cell-based, luminescence, HTS | Caspase-Glo 3/7 luminescence, 3 h; percent of clofoctol response, vehicle zero | caspase activation, % (concentration not given with the values) | actives 0.066% (n = 330,000);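 active = over half of replicate activation scores above 10%, or exactly half above 10 with the replicate mean above 10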
# dFosB activator = activators of delta FosB homodimer, primary screen, biochemical, fluorescence polarization, TAMRA-CDK5 oligo, single point. Protein FosB (Mus musculus), P13346. purified delta FosB; percent of positive-control signal above neutral wells. actives 0.99% (n = 340,000). AID 493131, 2011. activation, % at 25 µM;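 active = mean activation above about 17%, with every replicate also reaching it, limit read from the data, passing the limit was not always enough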
# Target sequence (P13346 whole entry, looked up): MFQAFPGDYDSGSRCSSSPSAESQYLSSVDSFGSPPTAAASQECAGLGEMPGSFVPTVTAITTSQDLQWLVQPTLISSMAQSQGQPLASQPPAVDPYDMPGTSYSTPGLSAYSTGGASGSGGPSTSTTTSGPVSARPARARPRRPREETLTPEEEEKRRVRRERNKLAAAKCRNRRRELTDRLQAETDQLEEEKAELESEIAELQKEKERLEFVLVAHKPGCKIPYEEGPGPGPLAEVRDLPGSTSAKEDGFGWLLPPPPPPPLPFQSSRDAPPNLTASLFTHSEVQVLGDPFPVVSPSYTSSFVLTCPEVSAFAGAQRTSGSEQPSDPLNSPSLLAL
# Neddyl conf = blockade of NEDD8 conjugation to cullin – biochemical, TR-FRET, single concentration, confirmation; shares compounds with Neddylation inh; TR-FRET cullin neddylation biochemical assay; calls only at 25 µM; actives 13% (n = 1,800); AID 652217, 2013; in the data active = inhibition above about 40%;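 note: neddylation substrate is the cullin 1 ring ligase complex with SKP2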
# Active calls of the source: *; i = inactive; / = no result given; + = active, no number. An excerpt weighted towards active compounds, which were near 1.9% of everything screened.
SMILES,INS-1E GSIS act,Neddylation inh,Vif imaging,Bfl-1 A1 inh,dFosB activator,Neddyl conf
Cc1ccc(-c2nnn(CC(=O)N(CC(=O)NC3CCCCC3)c3cnc4ccccc4c3)n2)o1,/,-10,/,0,-15,/
CC1(Cc2cc(Cl)ccc2C(F)(F)F)C(=O)Nc2cc(C(F)(F)F)ccc21 (stereo not drawn),298*,-3,-15,/,/,/
CCN(CC)CCNC(=O)Cn1c(-c2ccccn2)nc2ccccc21,6,47*,/,-1,0,+
COc1cccc2cc(C(=O)NCCN3CCOCC3)oc12,-3,40*,0,0,-5,i
CCOC(=O)C1CCN(C(=O)c2cc(S(=O)(=O)N(C)C)ccc2N2CCCC2)CC1,-20,4,1,0,-17,/
CCCC(=O)c1c(NCCO)cc(C)oc1=O,14,6,3,1,2,/
CC(C)CN(C(=O)COC(=O)c1ccccc1NCc1ccco1)c1c(N)n(Cc2ccccc2)c(=O)[nH]c1=O,9,63*,7,0,-9,i
c1ccc2c(c1)-c1cccc3cncc-2c13,-1,40*,8,/,-56,i
